# PubChem BioAssay (Tox21)
# Results filed as inconclusive are left out. Unmarked numbers belong to inactive results. Activity calls are given as the source filed them. Calls follow the shape of the dose curve; as a rule, active = well fitted inhibition curve with a large enough effect in the signal ratio in the repeat runs (not every such curve was filed as active); inconclusive = weak or mixed curves, or effect the other way; inactive = no such curve, though single readings can be large or run the other way; the % refers to the signal ratio.
# Biological target: Glucocorticoid receptor (Homo sapiens) (UniProt P04150)
# Experiment: qHTS assay to identify small molecule antagonists of the glucocorticoid receptor (GR) signaling pathway (AID 720692)
# Settings: GR-bla HeLa, beta-lactamase FRET ratio, dexamethasone-stimulated, 18 h; series mostly up to 58.5 µM; activity change, negative = inhibition: at the top concentration
# Excerpt: U.S. Tox21 Program National Center for Advancing Translational Sciences [NCATS] NIH Chemical Genomics Center [NCGC] U.S. Environmental Protection Agency [EPA] National Institutes of Environmental Health Sciences [NIEHS] National Toxicology Program [NTP] U.S. Food and Drug Administration [FDA] Tox21 Assay Overview: The Glucocorticoid receptor (GR) is one of the members of the nuclear receptor family of ligand-dependent transcription factors. GR plays a critical role in carbohydrate, protein and lipid metabolisms and programmed cell death. CellSensor GR-bla HeLa cell line (Invitrogen) contains a beta-lactamase reporter gene under the control of the glucocorticoid response element stably integrated into HeLa cells, a cervical cancer cell line that expresses glucocorticoid receptor. The activation of the reporter gene under culture conditions can be detected by fluorescence intensity. This cell line has been used to screen the Tox21 10K compound library and to identify the compounds that inhibit the GR signaling.
# Tox21 Assay Protocol Summary: The GR-bla HeLa cells were dispensed at 1500 cells/5 ul/well in 1536-well black wall/clear bottom plates using a Multidrop Combi (ThermoFisher Scientific, Waltham, MA) dispenser. After the assay plates were incubated at a 37 C/5% CO2 incubator for 4 hours, 23 nL of compounds dissolved in DMSO, positive controls or DMSO only was transferred to the assay plate by a pintool station (Kalypsys, San Diego, CA), followed by addition of 1 uL of dexamethasone (5 nM, final concentration in the well). The plates were incubated at 37 C for 18 hours. After 1 uL of LiveBLAzerTM B/G FRET substrate was added using a Flying Reagent Dispenser (Aurora Discovery, San Diego, CA), the plates were incubated at room temperature for 2 hours, and fluorescence intensity was measured by an Envision plate reader (PerkinElmer, Shelton, CT).
# % is scaled to controls: 0 for no effect and ±100 for the full control effect; potency is read from the fitted curve at half-maximal effect.
# Sequence of Glucocorticoid receptor (Homo sapiens) (P04150 whole entry, looked up): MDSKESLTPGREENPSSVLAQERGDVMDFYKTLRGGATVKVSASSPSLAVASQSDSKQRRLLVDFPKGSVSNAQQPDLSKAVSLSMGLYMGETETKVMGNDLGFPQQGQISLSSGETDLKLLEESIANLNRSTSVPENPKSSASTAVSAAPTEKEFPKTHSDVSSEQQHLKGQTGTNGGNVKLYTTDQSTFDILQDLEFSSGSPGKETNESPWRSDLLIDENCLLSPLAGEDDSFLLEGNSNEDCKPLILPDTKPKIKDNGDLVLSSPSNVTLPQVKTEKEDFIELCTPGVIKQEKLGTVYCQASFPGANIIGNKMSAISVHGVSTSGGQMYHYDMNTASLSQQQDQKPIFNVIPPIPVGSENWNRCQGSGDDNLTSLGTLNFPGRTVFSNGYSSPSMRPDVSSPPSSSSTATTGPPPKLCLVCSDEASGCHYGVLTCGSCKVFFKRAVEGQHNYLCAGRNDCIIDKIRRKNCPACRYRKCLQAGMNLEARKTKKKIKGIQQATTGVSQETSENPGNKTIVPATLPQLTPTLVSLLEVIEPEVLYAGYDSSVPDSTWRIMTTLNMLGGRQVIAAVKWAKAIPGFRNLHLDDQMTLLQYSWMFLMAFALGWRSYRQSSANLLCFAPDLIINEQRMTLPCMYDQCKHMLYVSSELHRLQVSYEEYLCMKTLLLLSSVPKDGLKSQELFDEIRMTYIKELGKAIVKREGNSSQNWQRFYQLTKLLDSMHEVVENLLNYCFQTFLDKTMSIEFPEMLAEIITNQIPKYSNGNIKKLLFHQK
Compound,"activity change, negative = inhibition",Potency
CC1CCCC(=O)C1=O (stereo not given),-0.205%,–
Cc1ccc2c(c1)CCCN2,2.2%,–
CCCCCC,-14.4%,–
CC(C)C(O)C(C)(C)CO (stereo not given),19.9% [at 78.9 µM],–
O=C1[C@@H]2[C@H]3CC[C@H](C3)[C@@H]2C(=O)N1CCCCN1CCN(c2ncccn2)CC1,-9.08%,–
O=C(O)CCCc1c[nH]c2ccccc12,-4.2%,–
CCCCCCCC/C=C\CCCCCCCC(=O)OCCO,–,57.8 µM (active)
O=c1[nH][nH]c(=O)c2cc([N+](=O)[O-])ccc12,-1.64% [at 78.9 µM],–
O=C(O)CNC(=O)c1ccccc1I,-0.972%,–
COc1ccc(N)c([N+](=O)[O-])c1,20.3%,–
Cc1ccc(N(CC2=NCCN2)c2cccc(O)c2)cc1,-9.96%,–
C=C(C)C(=O)OCCC(F)(F)C(F)(F)C(F)(F)C(F)(F)C(F)(F)C(F)(F)F,2.05%,–
CCN(Cc1cccc(S(=O)(=O)O)c1)c1ccc(C(=C2C=CC(=[N+](CC)Cc3cccc(S(=O)(=O)O)c3)C=C2)c2ccc(O)cc2S(=O)(=O)[O-])cc1,-9.65%,–
BrC(Br)C(Br)Br,4.54%,–
O=C1OC(=O)c2c(Br)c(Br)c(Br)c(Br)c21,-12.3%,–
CCC(Cl)CC(Cl)C(Cl)C(Cl)C(Cl)C(C)Cl (stereo not given),-10.1% [at 15.1 µM],–
[Cl][Nd]([Cl])[Cl],-4.89%,–
COC(OC)OC,3.63%,–
O=C(O)CCC(=O)c1ccc(-c2ccccc2)cc1,-12.8% [at 27 µM],–
CCOC(=O)C(C)O (stereo not given),7.44% [at 78.9 µM],–

Compound,"activity change, negative = inhibition",Potency
C=CC(=O)NC(C)C,-24.1%,–
CCN(CC)CCOC(=O)C(c1ccccc1)c1ccccc1,8.93%,–
CC(=O)c1ccc[nH]1,3.94%,–
CCC(C)(C)C(=O)O,-10.4%,–
COc1ccc(-n2nc(C(F)F)cc2-c2ccc(S(C)=O)cc2)cc1 (stereo not given),-20.3%,–
CCCCCCCC(=O)OCCCCCC,-5.94%,–
Nc1nc(-c2ccc([N+](=O)[O-])cc2)cs1,-8.69% [at 78.9 µM],–
CCCCCCOC(=O)CCCCC,2.67%,–
CC(C)CC(O)CC(C)C,-17.5%,–
COc1ccc(C2C(=O)c3ccccc3C2=O)cc1,6.32%,–
Cc1cc([N+](=O)[O-])ccc1N,9.03%,–
CCCCCCCCCCCCCCN(C)C,-8.13% [at 27 µM],–
O=C(CCS)OCC(COC(=O)CCS)(COC(=O)CCS)COC(=O)CCS,28.9%,–
Cc1ccc(Nc2c(F)cccc2Cl)c(CC(=O)O)c1,-16%,–
O=C(O)c1cccc(Oc2ccccc2)c1,-7.07%,–
O=C1OC[C@H](Cc2cccc(O)c2)[C@H]1Cc1cccc(O)c1,17.7% [at 27 µM],–
O=P(O)(O)Oc1ccccc1,-7.62%,–
O=C(O)CCC(=O)OC[C@@H](NC(=O)C(Cl)Cl)[C@H](O)c1ccc([N+](=O)[O-])cc1,1.08%,–
CN1C(CSCC(F)(F)F)Nc2cc(Cl)c(S(N)(=O)=O)cc2S1(=O)=O (stereo not given),-19.5%,–
CCN(CC)c1ccc(C(=C2C=CC(=[N+](CC)CC)C=C2)c2ccc(S(=O)(=O)O)cc2S(=O)(=O)[O-])cc1,-11%,–
